About 2,000 (36%) of roughly 5,500 compounds were called active. Not shown: some 18% with an inconclusive outcome. Cut-off read from the data, not from the text of the source: active = normalized growth mostly below about 0.91 (no sharp cut-off); inconclusive = no clear call, values can overlap the other calls; inactive = mostly above about 0.92. This is one part of the list.
Test: chemical genetic growth profiling, strain panel (AID 1159580);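 note: tested at 20 µM; growth read once vehicle control cultures reached saturation at 30 °C; 1 = growth at the plate median or of vehicle wells; lower values mean less growth of the strain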
Conditions: S. cerevisiae deletion strains, growth OD

Measured: normalized growth

CC(=O)O[C@@H]1CC2C(C)(C)CCC[C@]2(C)C2CC[C@]3(C)C(=CC(=O)O[C@H]3c3ccoc3)[C@@]21C (stereo partly drawn)
inactive: locus YBR021W, strain FUR4, active compounds read low 1.02 | locus YBR229C, strain ROT2, active compounds read low 1.01 | locus YCL029C, strain bik1, active compounds read low 1 | locus YDL035C, strain GPR1, active compounds read low 1.02 | locus YDL074C, strain BRE1, active compounds read low 1.01 | locus YDL101C, strain DUN1, active compounds read low 1.01 | locus YDL185W, strain tfp1, active compounds read low 1.01 | locus YDL192W, strain arf1, active compounds read low 0.999 | locus YDR101C, strain arx1, active compounds read low 1.01 | locus YDR150W, strain NUM1, active compounds read low 1.02 | locus YDR162C, strain NBP2, active compounds read low 1 | locus YDR318W, strain mcm21, active compounds read low 0.981 | locus YDR388W, active compounds read low 1.01 | locus YDR502C, strain sam2, active compounds read low 0.977 | locus YEL061C, strain CIN8, active compounds read low 1.02 | locus YER110C, active compounds read low 1.01 | locus YER155C, strain BEM2, active compounds read low 1 | locus YER167W, strain BCK2, active compounds read low 1.02 | locus YGL078C, strain dbp3, active compounds read low 0.982 | locus YGL086W, strain mad1, active compounds read low 0.984 | locus YGL248W, strain PDE1, active compounds read low 1.01 | locus YGR135W, strain pre9, active compounds read low 0.978 | locus YGR229C, strain SMI1, active compounds read low 0.97 | locus YGR252W, strain gcn5, active compounds read low 0.993 | locus YHR030C, strain SLT2, active compounds read low 1.02 | locus YHR079C, strain IRE1 (second series), active compounds read low 1 | locus YHR094C, strain hxt1, active compounds read low 1 | locus YHR129C, strain ARP1, active compounds read low 1.02 | locus YHR200W, strain rpn10, active compounds read low 1.01 | locus YIL066C, strain RNR3, active compounds read low 1.02 | locus YIL073C, strain SPO22, active compounds read low 1.02 | locus YIL125W, strain kgd1, active compounds read low 1 | locus YIR030C, strain dcg1, active compounds read low 1 | locus YJL095W, strain BCK1, active compounds read low 0.97 | locus YJL134W, strain LCB3, active compounds read low 1.02 | locus YJL168C, strain set2, active compounds read low 0.994 | locus YJL187C, strain SWE1 (second series), active compounds read low 1 | locus YJR043C, strain POL32, active compounds read low 1.05 | locus YJR075W, strain HOC1, active compounds read low 1.01 | locus YKL009W, strain mrt4, active compounds read low 1.03 | locus YKL068W, active compounds read low 0.989 | locus YKL085W, strain MDH1 (second series), active compounds read low 1.01 | locus YKL085W, strain MDH1, active compounds read low 1.01 | locus YKR001C, strain vps1, active compounds read low 0.967 | locus YLR039C, strain RIC1, active compounds read low 0.902 | locus YLR058C, strain SHM2, active compounds read low 1.01 | locus YLR102C, strain apc9, active compounds read low 1 | locus YLR262C, strain YPT6, active compounds read low 0.928 | locus YLR268W, strain sec22, active compounds read low 0.973 | locus YLR330W, strain CHS5, active compounds read low 1.02 | locus YLR342W, strain FKS1 (second series), active compounds read low 0.983 | locus YLR371W, strain rom2, active compounds read low 1 | locus YLR418C, strain cdc73, active compounds read low 0.941 | locus YML016C, strain PPZ1, active compounds read low 1.02 | locus YML032C, strain rad52, active compounds read low 0.99 | locus YML124C, strain tub3, active compounds read low 0.993 | locus YMR078C, strain ctf18, active compounds read low 0.986 | locus YMR223W, strain ubp8, active compounds read low 0.983 | locus YMR263W, strain SAP30, active compounds read low 1.02 | locus YMR307W, strain GAS1, active compounds read low 1.09 | locus YNL067W, strain RPL9B, active compounds read low 1.01 | locus YNL128W, strain TEP1, active compounds read low 1.03 | locus YNL233W, strain BNI4, active compounds read low 0.948 | locus YNL250W, strain rad50, active compounds read low 0.968 | locus YNL271C, strain bni1, active compounds read low 1 | locus YNL298W, strain CLA4, active compounds read low 0.992 | locus YNL307C, strain MCK1, active compounds read low 0.992 | locus YNL322C, strain KRE1, active compounds read low 1.02 | locus YNR052C, strain pop2, active compounds read low 0.993 | locus YOL006C, strain TOP1, active compounds read low 1.06 | locus YOL012C, strain htz1 0.86 | locus YOL147C, strain pex11, active compounds read low 1.01 | locus YOR061W, strain CKA2, active compounds read low 1.01 | locus YOR069W, strain VPS5, active compounds read low 1.02 | locus YOR136W, strain idh2, active compounds read low 0.997 | locus YOR144C, strain elg1, active compounds read low 0.999 | locus YOR184W, strain ser1, active compounds read low 0.982 | locus YOR316C, strain cot1, active compounds read low 1 | locus YPR119W, strain clb2, active compounds read low 0.985 | locus YPR141C, strain kar3, active compounds read low 1.01 | locus YPR163C, strain tif3, active compounds read low 0.994 | locus YPR167C, strain met16, active compounds read low 0.998 | strain wtn01, active compounds read low 0.996

Reference: PubChem BioAssay AID1159580 (chemical genetic matrix, 2015)
